# Bioassay records: PubChem, National Center for Advancing Translational Sciences (NCATS)
# KB-3-1 cytotox – qHTS assay for MDR1-selective chemotherapeutics: Primary screen using the parental adenocarcinoma cell KB-3-1; AID 1347075, 2019; Potency, µM (top dose mostly 46.1 µM), most hits filed as cytotoxic; actives 1.4% (n = 400,000); KB-3-1 viability, CellTiter-Glo ATP luminescence, 72 h; further: nearly all actives have a fitted effect of over 60% in size
#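 Screening of KB-3-1 cells (DMEM, 10% FBS, phenol-red free) ran from lowest to highest compound concentration; after 72 h at 37 °C viability was read luminescently and curves fitted.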
# MCF10A rereplic – A quantitative high throughput screen for small molecules that induce DNA re-replication in MCF 10a normal breast cells; AID 624296, 2012; Potency, µM (highest dose often 46.1 µM), most hits filed as activators; MCF 10A DNA re-replication, Hoechst nuclear intensity, 48 h; actives 2.9% (n = 350,000); further: nearly all actives have a fitted effect of over 50% in size
# SW480 rereplic – A quantitative high throughput screen for small molecules that induce DNA re-replication in SW480 colon adenocarcinoma cells; SW480 DNA re-replication, Hoechst DNA content imaging, 48 h; Potency, µM (titrated, usually from 46.1 µM), most hits filed as activators; actives 1.8% (n = 340,000); further: nearly all actives have a fitted effect of over 55% in size
#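 Cells (250 per well) received 23 nL compound or DMSO by pin tool and were kept 48 hr at 37 C, 5% CO2. Nuclei were then stained with Hoechst for 40 min and scanned for DNA content.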
# KB-V1 MDR tox – qHTS assay for MDR1-selective chemotherapeutics: Primary screen using the drug-selected MDR subline cells KB-V1. AID 1347076, 2019. KB-V1 MDR cells viability, CellTiter-Glo, 72 h. actives 3.4% (n = 400,000). Potency, µM (doses to about 46.1 µM), usual class: cytotoxic; further: nearly all actives have a fitted effect of over 60% in size
#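 KB-V1, DMEM (no phenol red) + 10% FBS; cpd pin-transferred, titration series; 72 h, 37 degrees C; CellTiter-Glo, luminescence. Data normalized, curve-fit.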
# PINK1 modulator – A Quantitative High throughput Screen to Identify Chemical Modulators of PINK1 Expression | PINK1 immunofluorescence, high-content cytometry, 24 h | Potency, µM (doses to about 76.6 µM), most hits filed as activators | actives 0.2% (n = 410,000) | AID 624263, 2012; active means well fitted activation curve with a large enough effect; inconclusive means small, poorly fitted or top-dose-only effect; cell line not stated here; further: nearly all actives have a fitted effect of over 65% in size
#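 Stable cell line treated 24 h with compounds at 5 concentrations (CCCP controls), then fixed and immunostained for PINK1 plus nuclear and cell stains; PINK1 immunofluorescence quantified by laser-scanning microplate cytometry.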
# 12-LOX inh – Primary qHTS assay for inhibitors of human arachidonate 12S-lipoxygenase (ALOX12): Round 2. Potency, µM (doses to about 108 µM), hits mostly inhibitors. actives 1.1% (n = 580,000). purified 12hLO, xylenol orange hydroperoxide absorbance. Polyunsaturated fatty acid lipoxygenase ALOX12 (Homo sapiens), P18054. AID 1671190, 2021
# Target sequence (P18054 whole entry, looked up): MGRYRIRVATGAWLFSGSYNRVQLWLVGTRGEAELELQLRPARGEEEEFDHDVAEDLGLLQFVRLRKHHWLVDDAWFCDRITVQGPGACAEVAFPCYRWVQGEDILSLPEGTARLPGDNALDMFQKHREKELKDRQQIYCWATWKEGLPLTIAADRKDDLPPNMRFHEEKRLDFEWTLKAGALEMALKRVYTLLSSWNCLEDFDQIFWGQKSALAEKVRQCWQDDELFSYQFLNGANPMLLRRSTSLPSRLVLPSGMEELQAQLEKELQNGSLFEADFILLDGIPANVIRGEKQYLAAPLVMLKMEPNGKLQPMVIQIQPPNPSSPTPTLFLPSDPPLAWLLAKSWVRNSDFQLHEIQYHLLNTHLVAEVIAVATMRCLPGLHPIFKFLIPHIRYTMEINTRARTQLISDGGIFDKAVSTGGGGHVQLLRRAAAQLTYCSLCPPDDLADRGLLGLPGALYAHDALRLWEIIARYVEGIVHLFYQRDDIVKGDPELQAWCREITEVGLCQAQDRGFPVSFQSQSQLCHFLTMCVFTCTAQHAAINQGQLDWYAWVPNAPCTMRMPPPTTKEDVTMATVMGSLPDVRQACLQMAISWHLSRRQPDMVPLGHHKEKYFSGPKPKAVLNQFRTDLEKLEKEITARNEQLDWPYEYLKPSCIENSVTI
#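 Purified human 12hLO at 150 nM in 25 mM Hepes, 0.01% Triton X-100, pH 7.0, preincubated 15 min at room temperature with compound. Reaction started with 40 uM arachidonic acid, 30 min at room temperature. Hydroperoxide measured by Fe-xylenol orange, 573/405 nm absorbance ratio.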
# A number is an active result; . = inactive; ? = inconclusive; / = no result shown; [ ] = another dose, or the depositor's remark. Most compounds without a hit are left out; they make up all but 5.8% or so of the library. Unless noted, the call rests on the fitted dose curve; in most records, active means well fitted curve in the direction sought with a large enough effect; inconclusive means small, poorly fitted or top-dose-only effect, or another doubt; inactive means no such curve, though single readings can be large; an effect the other way counts as inactive or inconclusive.
SMILES,KB-3-1 cytotox,MCF10A rereplic,SW480 rereplic,KB-V1 MDR tox,PINK1 modulator,12-LOX inh
COc1ccc(CC(=O)Nc2ccc3nc(Nc4cccc(Cl)c4)cc(C)c3c2)cc1,?,/,/,?,.,?
COc1ccc(-n2c(=O)c3c4c(sc3n3cnnc23)CC(C)CC4)cc1 (stereo unspecified),.,.,.,.,.,.
CCCc1nnc(C[C@@H]2C[C@@H](C(C)C)[C@H](CNc3cccnc3)C=C2C)o1,/,/,/,/,/,.
O=c1c2ccccc2sn1-c1ccccc1,?,9.2µM,12µM,.,.,0.56µM
COc1cccc(NC(=O)COC(=O)c2cc3c(C)nn(-c4ccc(F)cc4)c3s2)c1,/,/,/,/,/,.
Cc1cccc(NC(=O)C(c2cccc([N+](=O)[O-])c2)N2CCCCC2)c1 (stereo unspecified),.,.,.,15µM,.,.
O=C1NC(=S)SC1=Cc1ccccc1Br,?,14.6µM,.,.,?,?
COc1ccc(C(=O)NC2CCCc3ccccc32)cc1S(=O)(=O)N1CCOCC1 (stereo unspecified),.,.,10.3µM,?,.,.
CCn1c(Cc2ccc(OC)cc2)nnc1SCC(=O)Nc1cccc(C(=O)OC)c1,.,.,.,5.2µM,.,.
COc1ccccc1N1CCN(C2CCN(C(=O)c3cccc(F)c3)CC2)CC1,.,.,.,16µM,.,?
Cc1cc(-c2cc(-c3ccc(Cl)cc3)nc(N)c2C#N)co1,.,2.6µM,7.3µM,.,.,?
CCN(CC)C(=O)c1ccc(Nc2nnc(C)c3ccccc23)cc1,.,.,.,12µM,.,.
CC(Sc1nnc2c(Cl)cc(C(F)(F)F)cn12)C(=O)c1ccccc1 (stereo unspecified),/,/,/,/,/,.
COC(=O)c1ccc(C2C3=C(CC(C)(C)CC3=O)Nc3c2c(=O)n(C)c(=O)n3C)cc1 (stereo unspecified),/,/,/,/,/,.
COc1ccc(CC(=O)Oc2ccc(F)cc2)cc1,.,0.651µM,.,?,.,.
NC(=O)c1c(NC(=O)C2CCCO2)sc2c1CCC2 (stereo unspecified),.,.,.,.,.,.
O=C(O)c1ccc(Nc2ncc3c(n2)-c2ccc(Cl)cc2C(c2c(F)cccc2F)=NC3)cc1,/,/,/,/,/,15.3µM
CC(=O)C12CCCCC1CC1[C@@H]3CC(C)C4=CC(=O)CC[C@]4(C)C3CC[C@@]12C (stereo partly specified),?,?,.,?,16µM,.
O=C(NCc1ccc(-c2nc3ccccc3s2)cc1)c1ccco1,.,.,.,23.1µM,.,.
COC(=O)c1c(C)oc2c1cc(NS(=O)(=O)c1ccc(C)cc1)c1ccccc12,/,/,/,/,/,.
NC(=Nc1nc(-c2ccccn2)cc2ccccc12)c1ccccn1,?,?,?,0.73µM,.,?
O=C(c1ccccc1)N1CC2(CCCN2CC2CC2)Cc2ccccc21 (stereo unspecified),/,/,/,/,/,.[6.33 µM]
O=C(Cn1ncc2c3ccccc3n(Cc3ccccc3F)c2c1=O)NCCN1CCOCC1,.,.,.,.,.,.
O=C1c2c(-c3ccc(Br)cc3)noc2CCN1Cc1cn(-c2ccccc2)nn1,?,/,/,?,/,.
Cc1cccc(N(C(=O)CNC(=O)c2ccco2)C(C(=O)NC2CCCCC2)c2cccnc2)c1 (stereo unspecified),.,.,.,.,.,.
SMILES,KB-3-1 cytotox,MCF10A rereplic,SW480 rereplic,KB-V1 MDR tox,PINK1 modulator,12-LOX inh
CCOC(=O)C1=C(C2=CCCCC2)c2ccc(OC)cc2N(S(=O)(=O)C(F)(F)F)C1C(=O)OCC (stereo unspecified),.,16µM,10µM,.,.,/
CC(C1SC(=S)NC1=O)C1SC(=S)NC1=O (stereo unspecified),.,/,/,.,.,13µM
O=C(COC(=O)/C=C/c1ccccc1)Nc1cc(C(F)(F)F)ccc1N1CCOCC1,.,.,.,.,.,.
CC(C)Oc1ccc(F)cc1-c1cc(C(=O)NCc2cc(C(F)(F)F)cc(C(F)(F)F)c2)[nH]n1,?,/,/,?,35µM,.
COc1ccc(NC(=O)Nc2ccc3c(c2)CCC3)cc1OC,.,.,.,.,.,.
Cc1ccc(C(C)C)cc1OCC(=O)NCc1ccc(Cn2cccn2)cc1,/,/,/,/,/,.
CC(C)=CC1C(C(=O)Nc2ccccc2OC(F)(F)F)C1(C)C (stereo unspecified),/,/,/,/,/,.
O=C(CN1C(=O)NC2(CCCCC2)C1=O)Oc1ccc2ccc(=O)oc2c1,.,?,10µM,.,.,.
COc1cccc(Cc2nc3ccccc3nc2SCC(=O)Nc2cccc(OC)c2)c1,/,/,/,/,/,.
COc1ccc(-c2nnc3ccc(SCc4ccco4)nn23)cc1,/,/,/,/,/,.
COc1ccc(OC)c(C(O)Cn2ccn3nc(-c4ccc(C(C)C)cc4)cc3c2=O)c1 (stereo unspecified),/,/,/,/,/,.
Cc1cc(Cl)ccc1NNC(=O)c1c(C)noc1C,.,?,.[9.22 µM],.,.,32µM
Cc1cc(NCCN2CCOCC2)n2nc(C)c(-c3ccc(Cl)cc3)c2n1,?,.,.,23µM,.,.
CCCC(NC(C)C(=O)O)C(=O)OCC (stereo unspecified),/,/,/,/,/,.
Nc1[nH]c(C(=O)c2ccccc2)c(-c2ccc([N+](=O)[O-])cc2)c1C(=O)NCCc1c[nH]c2ccccc12,?,/,/,23µM,.,.
CCCCCc1c(-c2ccccc2F)ncn1CCc1ccccc1OC,?,/,/,18µM,.,.
Cc1cc(NC(=O)CSc2nc(Nc3ccccc3)c3ccccc3n2)no1,/,/,/,/,/,.
CC(C)(C)c1ccc(C(=O)Nc2ccc(Cl)cc2F)cc1,/,/,/,/,/,.
CC1(C)CC(=O)C2=C(C1)NC(=O)CC2c1ccsc1 (stereo unspecified),/,/,/,/,/,.
COC(=O)c1cc2c(ccn2-c2ccc(F)cc2)n1C(C)C,.,?,.,.,.,?
O=C(O)/C=C/c1cc(Br)c(-c2ccc(Cl)cc2Cl)o1,/,/,/,/,/,39.8µM
Cc1cc(C)nc(Nc2ncc(O)n2-c2ccc(C)c(C)c2)n1,.,.,.,11.6µM,.,.
Cc1cc(NC(=O)c2ccco2)ccc1NC(=O)c1ccco1,?,.,.,23.1µM,.,?
CCC(C)NC(=O)Nc1ccc(-c2noc(-c3ccco3)n2)cc1 (stereo unspecified),/,/,/,/,/,.
COc1cc(/C=C2/C(=O)NN(c3ccc(Cl)cc3)C2=O)ccc1OC(=O)c1ccco1,.,?,.,.,.,8.91µM
NC(=O)CSc1n[nH]c2nc3c(c(=O)n12)C1(CCCCC1)Cc1ccccc1-3,/,/,/,/,/,.
CS(=O)(=O)N(CC(=O)N1CCCCCC1)Cc1ccc(Cl)cc1,.,.,.,5.2µM,.,.
O=C(Nc1nc2cc3c(cc2s1)OCCO3)C1=COCCO1,.,.,.,.,.,?
